Data taken from PubChem BioAssay (Tox21).
Inconclusive results are not listed. Active and inactive are the calls of the source. Unless noted, calls come from the whole dose curve; as a rule, active = well fitted curve in the direction sought with a large enough effect in the repeat runs; inconclusive = weak or mixed curves; inactive = no such curve, though single readings can be large; an effect the other way counts as inactive or inconclusive.

What was measured:
[1] = qHTS assay to identify small molecule agonists of the hypoxia (HIF-1) signaling pathway - cell viability counter screen (AID 1224844; calls by dose curve; note: nearly all actives have a fitted effect of over 50% in size; note: potency is the fitted concentration of half-maximal effect)
Procedure, shortened: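 CellTiter-Glo luminescence read-out, 30 min RT, taken in the same wells as the beta-lactamase HRE reporter assay; HRE-bla ME-180 cells, 0.5% dialyzed FBS, 17 hr compound treatment at 37C, 5% CO2.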

[2] = qHTS assay to identify small molecule agonists of H2AX - cell viability counter screen (AID 1224847; calls by dose curve; note: top concentration of the series differs between compounds; nearly all actives have a fitted effect of over 30% in size)
Procedure, shortened: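 Wild-type CHO-K1 cells (10% FBS medium) were plated overnight at 37C, exposed to compounds at 15 concentrations for 3 hr at 37C (0.76% DMSO final), and viability was read as CellTiter-Glo luminescence after 30 min at room temperature.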

[3] = qHTS RealTime-Glo MT Cell Viability Assay in HepG2 cells - 24 hour (AID 1224867); note: nearly all actives have a fitted effect of over 50% in size
Procedure, shortened: (§1)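 Viability was tracked continuously by NanoLuc luminescence from prosubstrate reduced by living HepG2 cells, at successive time points over 40 h of compound exposure. Cells with reagent were preincubated 5 h at 37 °C before compound addition.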

[4] = qHTS RealTime-Glo MT Cell Viability Assay in HEK293 cells - 32 hour (AID 1224868); note: nearly all actives have a fitted effect of over 50% in size; note: potency is the fitted concentration of half-maximal effect
Procedure, shortened: (§2)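 Viability tracked continuously by luminescence as live cells reduce a prosubstrate for NanoLuc; HEK293 cells preincubated 5 h, compound-treated at 37 C, and read at 0, 8, 16, 24, 32 and 40 h.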

[5] = A CellTox Green Cytotoxicity Assay to monitor cytotoxicity in HEK293 cells - 0 hour (AID 1224869); note: nearly all actives have a fitted effect of over 50% in size
Procedure, shortened: (§3)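 Read-out: fluorescence of a cell-impermeant cyanine dye staining DNA of dead cells, proportional to cytotoxicity. HEK293, 600 cells/well with reagent, compound (23 nL DMSO) added after 5 h; reads at 0, 8, 16, 24, 32, 40 h.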

[6] = qHTS RealTime-Glo MT Cell Viability Assay in HepG2 cells - 40 hour (AID 1224870); note: nearly all actives have a fitted effect of over 50% in size
Procedure, shortened: (§4)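 HepG2 cells mixed with RealTime-Glo MT reagents (NanoLuc plus cell-permeant prosubstrate) were seeded at 600 cells/well, incubated 5 h at 37 C/5% CO2, then pinned with compounds in DMSO; nonlytic luminescence tracked viability during 40 h treatment.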

[7] = A CellTox Green Cytotoxicity Assay to monitor cytotoxicity in HEK293 cells - 40 hour (AID 1224871); note: nearly all actives have a fitted effect of over 45% in size; note: potency is the fitted concentration of half-maximal effect
Procedure, shortened: as §3

[8] = qHTS RealTime-Glo MT Cell Viability Assay in HepG2 cells - 8 hour (AID 1224873); note: nearly all actives have a fitted effect of over 55% in size
Procedure, shortened: as §4

[9] = qHTS RealTime-Glo MT Cell Viability Assay in HEK293 cells - 40 hour (AID 1224874); settings: RealTime-Glo luminescence; max response: active compounds read low; note: nearly all actives have a fitted effect of over 50% in size; note: potency is the fitted concentration of half-maximal effect
Procedure, shortened: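 Luminescence readout at each listed time point; HEK293, 600 cells/well, RealTime-Glo MT reagent added with cells; compounds pinned (23 nL in DMSO) after 5 h at 37 C; continuous culture at 37 C.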

[10] = A CellTox Green Cytotoxicity Assay to monitor cytotoxicity in HEK293 cells - 24 hour (AID 1224875); note: nearly all actives have a fitted effect of over 45% in size; note: potency is the fitted concentration of half-maximal effect
Procedure, shortened: as §3

[11] = A CellTox Green Cytotoxicity Assay to monitor cytotoxicity in HepG2 cells - 16 hour (AID 1224876); note: nearly all actives have a fitted effect of over 45% in size; note: potency is the fitted concentration of half-maximal effect
Procedure, shortened: (§5)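 HepG2, 600 cells/well premixed w/ CellTox Green; 5 h settle, 37 C/5% CO2; pintool cpd add (DMSO); 37 C, 40 h; fluorescence read at 0, 8, 16, 24, 32, 40 h.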

[12] = qHTS RealTime-Glo MT Cell Viability Assay in HepG2 cells - 32 hour (AID 1224877); note: nearly all actives have a fitted effect of over 55% in size
Procedure, shortened: as §1

[13] = A CellTox Green Cytotoxicity Assay to monitor cytotoxicity in HepG2 cells - 40 hour (AID 1224879); note: nearly all actives have a fitted effect of over 40% in size; note: potency is the fitted concentration of half-maximal effect
Procedure, shortened: as §5

[14] = qHTS assay to identify small molecule agonists of H2AX (AID 1224845; active = well fitted activation curve with a large enough effect in the signal ratio in the repeat runs, not every such curve was filed as active; the % refers to the signal ratio)
Procedure, shortened: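 Wild-type CHO-K1 cells plated overnight, then exposed 3 hr at 37C to compounds at 15 concentrations (0.76% DMSO). Lysed, then HTRF anti-pH2AX(S139)-cryptate/anti-H2AX-d2 detection after 24 hr at room temperature; emissions 665 and 620 nm.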

[15] = qHTS assay to identify small molecule agonists of the hypoxia (HIF-1) signaling pathway (AID 1224846; active = well fitted activation curve with a large enough effect in the signal ratio in the repeat runs, not every such curve was filed as active; the % refers to the signal ratio)
Procedure, shortened: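 Beta-lactamase FRET read-out (CCF4-AM substrate) from ME-180 cells carrying an HRE-driven bla reporter, after 17 hrs compound exposure at 37C/5% CO2. Cells were seeded at 2,000 per well in 0.5% dialyzed FBS medium and preincubated 5 hrs.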

[16] = qHTS assay to identify small molecule antagonists of the estrogen related receptor (ERR) signaling pathway from Tox21 library (AID 1224848); note: nearly all actives have a fitted effect of over 50% in size
Procedure, shortened: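 Tox21 10K compounds in DMSO tested for ERR pathway antagonism in NTP's ERR cell line; 18 h, 37 C exposure; ONE-Glo luminescence.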

[17] = qHTS assay to identify small molecule agonists of the estrogen related receptor (ERR) signaling pathway from Tox21 library (AID 1224849; calls by dose curve; note: nearly all actives have a fitted effect of over 15% in size); settings: ERR reporter cell line, ONE-Glo luciferase, 18 h; at 92.4 µM (top of the series) unless noted
Procedure, shortened: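 Luminescence readout (ONE-Glo, 30 min RT) after 18 h compound exposure at 37 C of NTP-supplied ERR reporter cells; cells were plated 6 h before compound addition by pin tool.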

[18] = qHTS RealTime-Glo MT Cell Viability Assay in HEK293 cells - 16 hour (AID 1224872)
Procedure, shortened: as §2

[19] = A CellTox Green Cytotoxicity Assay to monitor cytotoxicity in HepG2 cells - 24 hour (AID 1224878); note: nearly all actives have a fitted effect of over 45% in size; note: potency is the fitted concentration of half-maximal effect
Procedure, shortened: as §5
% is set by controls: 0 for no effect and ±100 for the full control effect.

CC1(O)CSC(C)(O)CS1 (stereo not given)
inactive: Potency [1] | Potency [2] | Potency [3] | Potency [4] | Potency [5] | Potency [6] | Potency [7] | outcome [8] | max response [9] 5.86% | Potency [10] | Potency [11] | Potency [12] | Potency [13]

CCCCc1ccc2nc(NC(=O)OC)[nH]c2c1
active: activity change, positive = activation [17] 17.3% [at 42.5 µM] | Potency [13] 0.338 µM
inactive: Potency [14] | outcome [15] | Potency [2] | Potency [16] | Potency [3] | Potency [5] | Potency [6] | Potency [7] | Potency [18] | outcome [8] | Potency [10] | Potency [11] | Potency [12] | Potency [19]

CCCN(CCC)C(=O)C(CCC(=O)O)NC(=O)c1ccccc1 (stereo not given)
inactive: Potency [1] | Potency [14] | Potency [2] | Potency [16] | activity change, positive = activation [17] 0.999% [at 42.5 µM] | Potency [3] | Potency [4] | Potency [5] | Potency [6] | Potency [18] | outcome [8] | max response [9] 3.51% | Potency [10] | Potency [11] | Potency [12] | Potency [19] | Potency [13]

CC(C)NC[C@@H](O)COc1cccc2ccccc12
inactive: Potency [1] | Potency [2] | Potency [3] | Potency [4] | Potency [5] | Potency [6] | Potency [7] | Potency [18] | outcome [8] | max response [9] -27.3% | Potency [10] | Potency [11] | Potency [12] | Potency [19] | Potency [13]

CCc1cc(Cl)c(OC)c(C(=O)NC[C@@H]2CCCN2CC)c1O
inactive: Potency [1] | Potency [14] | Potency [2] | Potency [16] | activity change, positive = activation [17] 1.1% [at 42.5 µM] | Potency [3] | Potency [4] | Potency [5] | Potency [6] | Potency [7] | Potency [18] | outcome [8] | max response [9] -13.1% | Potency [10] | Potency [11] | Potency [12] | Potency [13]

CC(C)C1=CC2=CC[C@@H]3[C@](C)(CCC[C@@]3(C)C(=O)O)[C@H]2CC1
active: Potency [1] 43.6 µM
inactive: Potency [14] | Potency [2] | activity change, positive = activation [17] -16.7% | Potency [3] | Potency [4] | Potency [5] | Potency [6] | Potency [7] | Potency [18] | outcome [8] | max response [9] 3.7% | Potency [10] | Potency [11] | Potency [12] | Potency [13]

CCOC(=O)COc1ccc2c(c1)CC(NCC(O)c1cccc(Cl)c1)CC2 (stereo not given)
active: Potency [11] 44 µM
inactive: Potency [1] | Potency [14] | outcome [15] | activity change, positive = activation [17] -15.6% | Potency [3] | Potency [4] | Potency [5] | Potency [6] | Potency [18] | outcome [8] | max response [9] -17.8% | Potency [12]

COc1ccc(Nc2ccc(OC)cc2)cc1
inactive: Potency [2] | Potency [16] | Potency [3] | Potency [5] | outcome [8] | Potency [10] | Potency [11] | Potency [12] | Potency [19] | Potency [13]
active: activity change, positive = activation [17] 38% | Potency [4] 25 µM | Potency [9] 28.1 µM

CN(C)CCOc1ccccc1Cc1ccccc1
inactive: Potency [1] | Potency [14] | Potency [2] | Potency [16] | activity change, positive = activation [17] 6.12% [at 42.5 µM] | Potency [3] | Potency [5] | Potency [7] | Potency [18] | outcome [8] | Potency [10] | Potency [12]

Cc1ccccc1C(=O)Nc1ccc(C(=O)N2CCCC(O)c3cc(Cl)ccc32)c(C)c1 (stereo not given)
inactive: Potency [1] | Potency [14] | Potency [2] | activity change, positive = activation [17] -27% [at 42.5 µM] | Potency [3] | Potency [5] | Potency [6] | Potency [7] | outcome [8] | Potency [10] | Potency [11] | Potency [12] | Potency [19] | Potency [13]

Cc1ccc(C=O)s1
inactive: Potency [1] | outcome [15] | Potency [2] | Potency [16] | activity change, positive = activation [17] 3.35% | Potency [3] | Potency [4] | Potency [6] | Potency [18] | outcome [8] | max response [9] 5.96% | Potency [12]
active: Potency [7] 43.6 µM | Potency [10] 43.6 µM | Potency [11] 27.5 µM | Potency [19] 38.9 µM | Potency [13] 27.5 µM

O=Cc1ccc(O)c(O)c1O
inactive: Potency [1] | Potency [2] | Potency [3] | Potency [4] | Potency [5] | Potency [6] | Potency [7] | Potency [18] | max response [9] 1.24% | Potency [10] | Potency [11] | Potency [12]
